The results in this text go back to PubChem BioAssay (NCI).

“And” between values parts separate entries of the source, which are not always exact repeats. Equal entries are not always repeated. This is part of a sample that, as a whole, favours compounds with a hit. Of some 83,000 tested, about 20% had one in any assay.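 Percent growth is the endpoint: 0 to 100 indicates growth inhibition (40 means 60% inhibition), 0 means no net growth, and negative values indicate cell death.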 Unmarked numbers belong to inactive results. The source made the active and inactive calls. Rule for the calls: active = growth percent below 10; inactive = the rest.

Some test systems named below: DU-145 prostate; K-562 leukemia; MALME-3M melanoma; MDA-MB-231 breast; RXF 393 renal; SF-268 CNS; SF-295 CNS; SF-539 CNS; UACC-257 melanoma; M14 melanoma.
What all share (test): NCI-60 one-dose screen, 48 h (100 = growth as untreated, 0 = no growth, -100 = all killed)
Common to all, as to conditions: 10 µM unless noted

In the case of `C=CCSc1nnc(-c2ccc(-c3nc4ccccc4[nH]3)cc2)o1`, the growth in the experiment with DU-145 prostate is 77.1%; in the experiment with K-562 leukemia it was 46%; with MALME-3M melanoma, 77.4%; with MDA-MB-231 breast, 92.2%; with RXF 393 renal, 71.3%; in the experiment on SF-268 CNS it was 87.4%. The growth was 76.2% in the experiment on SF-295 CNS, 82.2% in the experiment with SF-539 CNS, 88.2% in the experiment with UACC-257 melanoma and 73.5% in the experiment with M14 melanoma.

Turning to `Cc1ccc(C2CC(c3ccc(NC(=O)Nc4ccccc4)cc3)=NN2c2ccc(S(C)(=O)=O)cc2)cc1` (stereo not given), the growth in the experiment with DU-145 prostate was 3.25% (active); with K-562 leukemia it was 13.1%; with MALME-3M melanoma, -25.1% (active); with MDA-MB-231 breast, -70.1% (active); with RXF 393 renal, -78.9% (active); in the experiment with SF-268 CNS it was 9.34% (active). For the same compound, the growth in the experiment on SF-295 CNS is -20.3% (active); in the experiment with SF-539 CNS it was -97% (active); in the experiment on UACC-257 melanoma, 34.3%; in the experiment on M14 melanoma, -44.8% (active).

As for `S=C(Nc1ccc(OCc2nc3ccc(Cl)cc3[nH]2)cc1)NC1CCCCC1`, the growth with DU-145 prostate was 7.09% (active); in the experiment with K-562 leukemia, 5.65% (active); in the experiment with MALME-3M melanoma it was -21.6% (active); in the experiment with MDA-MB-231 breast it was -76.3% (active); in the experiment with RXF 393 renal, -52.3% (active); in the experiment with SF-268 CNS it was 5.6% (active). Moreover, the growth with SF-295 CNS is -15.9% (active); with SF-539 CNS, -79.3% (active); in the experiment on UACC-257 melanoma, 33.3%; with M14 melanoma it was -37.2% (active).

Take `N#Cc1cc(-c2ccc3ncnc(N4CCc5cc(F)c(Cl)cc54)c3c2)cnc1N`: the growth in the experiment on DU-145 prostate is 8.95% (active); with K-562 leukemia it was 37.8%; in the experiment with MALME-3M melanoma, 50.6%; with MDA-MB-231 breast it was 28.7%; in the experiment on RXF 393 renal it was 17.9%; in the experiment with SF-268 CNS, 46.5%. For the same compound, the growth is 40.1% with SF-295 CNS, 35.6% in the experiment with SF-539 CNS, 90.2% in the experiment with UACC-257 melanoma and 36.8% in the experiment on M14 melanoma.

`COc1cc(CNC(=O)[C@]23CCC(C)(C)CC2C2=CCC4[C@@]5(C)CCC(OC(C)=O)C(C)(C)C5CC[C@@]4(C)[C@]2(C)CC3)ccc1OCc1cn(-c2ccc(Cl)cc2Cl)nn1` (stereo not given in full): the growth with DU-145 prostate is 116%; in the experiment on K-562 leukemia, 85.5%; with MALME-3M melanoma, 99%; in the experiment on MDA-MB-231 breast, 88.8%; in the experiment on RXF 393 renal, 116%; in the experiment on SF-268 CNS it was 110%. Also, the growth with SF-295 CNS was 100%; with SF-539 CNS it was 101%; in the experiment with UACC-257 melanoma, 88.6%; in the experiment with M14 melanoma it was 98.2%.

Turning to `O=c1[nH]c2ccccc2cc1COc1ccc(Nc2nccc(-c3ccc(Cl)cc3)n2)cc1`, the growth was 89% in the experiment on DU-145 prostate; 95.2% with K-562 leukemia; 105% in the experiment on MALME-3M melanoma; 105% in the experiment on MDA-MB-231 breast; 91.8% in the experiment with RXF 393 renal; 105% in the experiment with SF-268 CNS. Moreover, the growth was 90.8% in the experiment on SF-295 CNS, 91.6% in the experiment with SF-539 CNS, 107% in the experiment with UACC-257 melanoma and 107% with M14 melanoma.

In the case of `O=C(Nc1ccc(-c2ccc3c(c2)NC(=O)/C3=C\c2ccc[nH]2)cc1)Nc1ccc(Cl)c(Cl)c1`, the growth in the experiment with DU-145 prostate was 54.3%; with K-562 leukemia, 39%; in the experiment on MALME-3M melanoma, 68.7%; with MDA-MB-231 breast, 71.5%; in the experiment with RXF 393 renal, -1.35% (active); in the experiment with SF-268 CNS, 48.9%. Moreover, the growth in the experiment on SF-295 CNS was 23.3%; in the experiment on SF-539 CNS it was -48.9% (active); in the experiment with UACC-257 melanoma it was 76%; with M14 melanoma, 59.3%.

Turning to `Cc1ccc(/C=C/C(=O)c2ccc(S(=O)(=O)NCCNc3nc(N(C)C)nc(N4CCOCC4)n3)cc2)cc1`, the growth in the experiment on DU-145 prostate is 95.3%; with K-562 leukemia, 6.8% (active); with MALME-3M melanoma, 108%; in the experiment on MDA-MB-231 breast, 85%; with RXF 393 renal, 85%; in the experiment with SF-268 CNS, 79.6%. The growth in the experiment with SF-295 CNS was 94.4%; with SF-539 CNS it was 81.7%; with UACC-257 melanoma, 85.7%; in the experiment with M14 melanoma it was 95.5%.

In the case of `N#Cc1c(-c2ccc(F)cc2)nc(SCc2ccc(F)cc2)nc1N1CCNCC1`, the growth in the experiment on DU-145 prostate was -3.44% (active); in the experiment on K-562 leukemia, 0.722% (active); in the experiment on MALME-3M melanoma, -97.8% (active); with MDA-MB-231 breast it was -93.6% (active); in the experiment on RXF 393 renal, -64.7% (active); with SF-268 CNS it was 41.5%. Further, the growth is -79.9% (active) in the experiment with SF-295 CNS, -98.9% (active) in the experiment on SF-539 CNS, -90.7% (active) in the experiment with UACC-257 melanoma and -88.4% (active) in the experiment with M14 melanoma.

With `COc1ccc(-c2cc(C)nc3[nH]c(=O)sc23)cc1`, the growth was 67.3% with DU-145 prostate; 62.5% in the experiment with K-562 leukemia; 95.2% in the experiment on MALME-3M melanoma; 34.6% in the experiment on MDA-MB-231 breast; 57% in the experiment on RXF 393 renal; 69.4% with SF-268 CNS. For the same compound, the growth was 45.7% with SF-295 CNS, 49.5% in the experiment with SF-539 CNS, 95.3% in the experiment with UACC-257 melanoma and 98.5% with M14 melanoma.

`NC1(c2ccc(-c3ccc4ncnc(NCc5ccccc5)c4c3)cn2)COC1`: the growth in the experiment with DU-145 prostate is 105% and 97.7%; in the experiment on K-562 leukemia, 114% and 100%; in the experiment on MALME-3M melanoma, 106%; in the experiment on MDA-MB-231 breast, 105% and 106%; in the experiment on RXF 393 renal, 103% and 101%; in the experiment with SF-268 CNS, 111% and 113%. The growth in the experiment on SF-295 CNS was 102% and 101%; with SF-539 CNS, 101% and 104%; with UACC-257 melanoma, 120% and 109%; in the experiment with M14 melanoma it was 134% and 114%.

For the compound `N/C(=N\c1nc2ccccc2s1)NC(=O)Nc1ccccc1F`, the growth in the experiment with DU-145 prostate is 9.55% (active); in the experiment on K-562 leukemia, 13.1%; in the experiment on MALME-3M melanoma, 33.3%; in the experiment with MDA-MB-231 breast, 19.9%; with RXF 393 renal it was -1.57% (active); in the experiment with SF-268 CNS it was 47.2%. In addition, the growth in the experiment on SF-295 CNS is 2.32% (active); in the experiment with SF-539 CNS, -40.1% (active); in the experiment on UACC-257 melanoma, 84.5%; in the experiment with M14 melanoma it was 31.1%.

For the compound `C/C(=N/O)c1ccc(NC(=O)CSc2nnc(-c3ccc4nc(-c5ccc(Cl)cc5)[nH]c4c3)o2)cc1`, the growth in the experiment on DU-145 prostate is 44.3%; in the experiment on K-562 leukemia it was 19.4%; in the experiment with MALME-3M melanoma, -4.58% (active); with MDA-MB-231 breast it was 36%; with RXF 393 renal, -40.6% (active); in the experiment on SF-268 CNS, 70.8%. Also, the growth with SF-295 CNS was 97.6%; in the experiment on SF-539 CNS, 43%; with UACC-257 melanoma, 97.4%; with M14 melanoma, 22.2%.
